# Screening data deposited in PubChem by National Center for Advancing Translational Sciences (NCATS).
# GPR32 ag = activates human resolvin D1 receptor GPR32; activation, % at 76.9 µM; CHO-K1 GPR32 beta-arrestin PathHunter luminescence, 90 min; zero percent set by DMSO-only wells; AID 1346428; O75388; 2.5% of 48,000 active;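 active means activation of at least 60% and not above a set upper limit, about 1 call in 100 departs from these limits; inconclusive means activation of 40% to 60%, or above that upper limit; inactive means activation under 40%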; further: 0% is about no effect
# Target sequence (O75388 whole entry, looked up): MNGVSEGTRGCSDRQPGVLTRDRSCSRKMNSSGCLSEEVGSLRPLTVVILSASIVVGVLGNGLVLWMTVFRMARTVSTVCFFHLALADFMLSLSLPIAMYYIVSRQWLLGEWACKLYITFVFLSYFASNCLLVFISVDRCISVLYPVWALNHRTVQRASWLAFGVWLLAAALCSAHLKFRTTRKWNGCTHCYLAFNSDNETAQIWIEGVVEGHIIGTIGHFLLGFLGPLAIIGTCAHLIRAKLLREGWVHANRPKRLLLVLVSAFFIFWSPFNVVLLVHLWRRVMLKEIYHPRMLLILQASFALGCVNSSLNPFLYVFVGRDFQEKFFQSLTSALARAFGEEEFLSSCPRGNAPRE
#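 Using DMSO wells as EC0, agonist-induced signal was taken as chemiluminescence from beta-Gal reconstituted upon beta-arrestin recruitment to GPR32 in CHO-K1 cells after 90 min compound treatment.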
# GALC G270D up = raises human GALC G270D mutant activity in cells; Potency, µM (highest dose often 57.5 µM), actives largely listed as activators; 0.1% of 45,000 active; 145M-Twi-hGALC-G270D cells (Twitcher mouse brain line with human GALC G270D), HMU-beta-Gal fluorescence, 48 h; AID 1159614; further: potency means the concentration at half of the fitted maximal effect; 0% is about no effect; nearly all actives have a fitted effect of over 65% in size
#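 Brain-derived Twitcher mouse 145M-Twi cells stably expressing human GALC-G270D or wild-type GALC, treated live, then residual GALC activity read by fluorescence of HMU-b-Gal substrate (0.1 mM final) in citrate-phosphate buffer pH 5.2 with sodium taurocholate. Signal increase indicates enhancement.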
# HTT promoter inh = inhibitors of huntingtin promoter activity; HEK293 HTT promoter firefly luciferase reporter, 24 h; Potency, µM (series often up to 57.5 µM), inactives show top-dose activity change, negative = inhibition, actives largely listed as inhibitors; 0.93% of 48,000 active; AID 1508623; further: potency means the concentration at half of the fitted maximal effect; nearly all actives have a fitted effect of over 50% in size
#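 HEK293 Fluc reporter, 2,500 cells/well, 24 h pre-culture; cpds up to 57.5 uM final, 24 h 37 degrees C; Dual-Glo, 10 min RT; normalized vehicle = 0%, zero RLU = -100%.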
# B2AR arrestin ag = agonists recruiting beta-arrestin to human beta2-adrenergic receptor. P07550. HTLA Tango cells, beta-arrestin recruitment, luciferase luminescence, 18 h. Potency, µM (doses to about 46.1 µM), actives largely listed as activators. 44,000 tested, under 10 active;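 further: potency means the concentration at half of the fitted maximal effect; 0% = DMSO and full agonism = EC100 isoproterenol or metaproterenol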
# Target sequence (P07550 whole entry, looked up): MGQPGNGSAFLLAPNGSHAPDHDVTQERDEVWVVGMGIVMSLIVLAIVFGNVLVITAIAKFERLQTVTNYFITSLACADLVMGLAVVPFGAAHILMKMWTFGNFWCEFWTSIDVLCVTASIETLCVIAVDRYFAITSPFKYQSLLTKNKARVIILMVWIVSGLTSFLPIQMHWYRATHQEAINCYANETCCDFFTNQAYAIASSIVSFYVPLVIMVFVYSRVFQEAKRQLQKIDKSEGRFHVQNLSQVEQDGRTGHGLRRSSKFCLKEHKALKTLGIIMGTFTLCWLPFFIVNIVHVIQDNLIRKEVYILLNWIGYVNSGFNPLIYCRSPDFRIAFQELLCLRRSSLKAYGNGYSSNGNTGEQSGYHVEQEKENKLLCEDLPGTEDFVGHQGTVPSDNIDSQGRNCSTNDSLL
#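 First, Tango cells carrying beta2-AR and beta-arrestin fusions received compound up to 46 microM. After 18 hr at 37 degrees C, luciferase substrate was added for 15 minutes, then luminescence gave %Activity for curve fitting.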
# HTT-AS act = activators of huntingtin-antisense promoter activity; HEK293 HTT-AS promoter firefly luciferase reporter, 24 h; response scale: percent change from vehicle, -100% = no light; Potency, µM (titrated, usually from 57.5 µM), for inactives: top-dose activity change, positive = activation, most hits filed as activators; 0.24% of 48,000 active; AID 1508624; further: potency means the concentration at half of the fitted maximal effect; nearly all actives have a fitted effect of over 55% in size
#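 Firefly luciferase signal from promoter-reporter HEK293 cells was scaled between vehicle (0%) and zero RLU (-100%). Compounds were tested at final concentrations of up to 57.5 uM over 24 h at 37 degrees C. PTC124 at 50 uM final served as control inhibitor.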
# FH mod = Identification of activators of human fumarate hydratase by quantitative high-throughput screening. AID 1347055, 2019. Fumarate hydratase, mitochondrial (Homo sapiens), P07954. FH coupled MDH/diaphorase resazurin fluorescence, 15 min. Potency, µM (highest dose often 79.9 µM), for inactives: at the top dose activity change, negative = inhibition, most hits filed as inhibitors. 0.22% of 54,000 active; further: potency means the concentration at half of the fitted maximal effect; on the % scale 0 is the no-effect control and ±100 the full control effect; the screen sought activators but most active calls are inhibition curves; nearly all actives have a fitted effect of over 45% in size
# * marks the source's active call; other numbers are inactive results; i = inactive; ? = inconclusive; . = not tested or not shown; [ ] = another dose, or the depositor's remark. Only some compounds are listed: those with a hit (about 3.7% of all), similar ones and a draw of the others. Unless noted, the call rests on the fitted dose curve; in most records, active means well fitted curve in the direction sought with a large enough effect; inconclusive means small, poorly fitted or top-dose-only effect, or another doubt; inactive means no such curve, though single readings can be large; an effect the other way counts as inactive or inconclusive.
SMILES,GPR32 ag,GALC G270D up,HTT promoter inh,B2AR arrestin ag,HTT-AS act,FH mod
CC(=O)c1ccc(NS(=O)(=O)c2ccc3[nH]c4c(c3c2)CCCC4)cc1,19.6,i,-0.2%,i,-24.2%,?
Cc1ccccc1CSc1nc2c(sc3ccccc32)c(=O)n1CCCOC(C)C,20.7,i,-3.1%,i,12.8%,-29.1%
CCCCNC(=O)c1ccc(-c2nc(CN3CCc4ccccc43)c(C)o2)cc1,-6.5,i,-38.3%,i,-33.0%,-5.0%
COc1cc(C2CC(=O)N(Cc3cccc(F)c3)c3ccccc3S2)cc(OC)c1OC (stereo unspecified),10.0,i,20µM*,i,-69.0%,-15.8%
CC(C)OCCCn1c(SCC(N)=O)nc2c(sc3ccccc32)c1=O,115.0*,i,-3.8%,i,-11.1%,-5.9%
CC(C)CN(CC(C)C)CC(O)Cn1cc(/C=C/C(=O)c2ccccc2)c2ccccc21 (stereo unspecified),8.6,i,-7.9%,i,-27.3%,-18.8%
Cc1ccc(C)c(NC(=O)Nc2cccc(-c3cn4cccnc4n3)c2)c1,79.7*,i,-3.1%,i,-0.8%,3.3%
COC1CC/C=C(\C)C(=O)Nc2cc(O)cc(c2)CC(C)CC(OC)C(O)C(C)/C=C(\C)C1OC(N)=O (stereo unspecified),.,.,.,.,.,-1.9%[53.3 µM]
COc1cc(-c2nc3sccn3c2Nc2c(C)cccc2C)ccc1O,-17.0,i,-2.4%,i,-3.9%,15.8µM*
Cc1cc(C)c(NC(=O)CSc2nccn2Cc2ccco2)c(C)c1,-12.2,i,43.9%,i,5.01µM*,3.3%
O=C(CCC1CCN(Cc2ccccc2)CC1)c1ccc2c(c1)NCCCC2,81.2*,i,-18.1%,.,-24.4%,?
CCOC(=O)c1c(NC(=O)c2ccc(S(=O)(=O)N3CCC(C)CC3)cc2)sc2c1CCN(C(C)C)C2,78.0*,i,-32.2%,i,-18.4%,-10.2%
CCS(=O)(=O)c1ccc(C(=O)N2CCN(c3nc4c(OC)ccc(C)c4s3)CC2)cc1,10.2,i,?,i,-36.5%,-9.6%
N[C@@H](CC(=O)N1CCn2c(nnc2C(F)(F)F)C1)Cc1[nH]nc2c(F)c(F)ccc12,.,.,.,.,.,6.4%
O=C(Nc1cccc(-c2cn3cccnc3n2)c1)c1cc(Br)ccc1Cl,82.8*,i,-13.1%,i,1.3%,-1.4%
COc1cccc(C(=O)N2CCC(c3nc4ccccc4s3)CC2)c1,95.0*,i,?,i,-13.7%,-10.0%
O=C(Nc1ccc(F)c(F)c1)c1cc(S(=O)(=O)NC2CCCCCC2)ccc1F,-10.3,i,25.1µM*,i,-38.2%,?
N#Cc1cc(-c2ccnc(Nc3ccc(N4CCOCC4)cc3)n2)ccc1OC1CCOCC1,.,.,.,.,.,-13.5%
CCN1C(=O)c2ccccc2Sc2ccc(NC(=O)Nc3cc(C)cc(C)c3)cc21,-6.7,i,20µM*,i,-45.9%,-24.9%
COc1cccc(C2=CC(c3ccccc3F)n3ncc(C(=O)Nc4ccc(F)cc4)c3N2)c1 (stereo unspecified),70.5*,i,?,i,-31.4%,-26.2%
COc1ccc(C(=O)NCC(c2cccnc2)N2CCN(c3ccccc3)CC2)cc1 (stereo unspecified),5.3,i,?,i,-23.7%,0.3%
CC(=O)OC1CC2C3(C)CCC(OC(=O)CC(=O)O)C(C)(C)C3CCC2(C)C2(C)CCC(C3(C)CCC(=O)O3)C12 (stereo unspecified),.,.,.,.,.,0.5%[53.3 µM]
C[C@@H]1CCC2C(C)(C)[C@H](O)[C@H](O)C[C@]2(C)[C@@]12Cc1c(O)cc3c(c1O2)CN(CCCC(=O)O)C3=O (stereo partly specified),.,.,.,.,.,7.1%[53.3 µM]
COc1ccc(OCc2nc(-c3ccc(-n4cccc4)cc3)no2)cc1,117.2*,i,5.0%,i,-6.8%,-8.1%
Cc1cccc(N2CCN(C(=O)C3CCN(C(=O)c4cc5sccc5n4C)CC3)CC2C)c1 (stereo unspecified),37.5,i,22.4µM*,i,-55.3%,-14.9%
SMILES,GPR32 ag,GALC G270D up,HTT promoter inh,B2AR arrestin ag,HTT-AS act,FH mod
Cc1ccc(CNc2ncnc3c2cnn3-c2ccc(C)cc2C)cc1,61.2*,i,-14.0%,i,-20.4%,?
COc1ccc2nc3n[nH]c(C)c3c(NCCOCCO)c2c1,.,.,.,.,.,-0.8%
CCN(CC)c1cc(C)c2cc(NC(=O)c3cccc(F)c3)ccc2n1,92.4*,i,-3.6%,i,-3.5%,-21.6%
Cc1cc(CO)c(O)c(C(=O)CC2CC(=O)NC(=O)C2)c1,.,.,.,.,.,-0.8%
Cn1ccc(NC(=O)c2cc(Oc3ccc(C(=O)N4CCC4)c(F)c3)c3c(c2)OC(C)(C)C3)n1,.,.,.,.,.,1.8%
COc1ccc(Cn2ccc3nc(C)c(C(=O)NCc4ccc(F)cc4)cc3c2=O)cc1,62.5*,i,?,i,-19.7%,-14.6%
Nc1n[nH]c(N)c1N=Nc1ccc(O)cc1,.,.,.,.,.,-14.6%
COc1ccc(C(=O)NCc2cc(C(C)C)no2)cc1OC1CCN(C)CC1,.,.,.,.,.,-3.7%
CC[C@@H](C)[C@H](N)C(=O)N1Cc2ccccc2C1,.,.,.,.,.,0.3%
CCOc1ccc(C2Nc3c(C)cccc3-c3cc(C)nn32)cc1 (stereo unspecified),-7.9,25.1µM*,?,i,-26.1%,?
Cc1ccc(CNC(=O)Nc2cc(C(=O)NCc3ccc(C(C)C)cc3)ccc2N2CCCC2)cc1,-13.2,i,?,i,-12.9%,-15.9%
COC(=O)c1ccc2c(c1)[nH]c1ncnc(NCCCN3CCCCC3)c12,.,.,.,.,.,-5.2%
CN1CCCCC1CCN1c2ccccc2Sc2ccc(S(C)=O)cc21 (stereo unspecified),64.5*,i,-0.3%,.,-4.1%,5.2%[53.3 µM]
